Test results published in PubChem BioAssay AID1037 (National Center for Advancing Translational Sciences (NCATS), 2008).
Active and inactive are the calls of the source. Calls come from the whole dose curve.

Experiment: NSCLC 2 Cell Viability Secondary Assay for qHTS Assay for Epigenetic Modulators
Conditions: NSCLC 2 viability, MTS absorbance, 4 days
Source text: NIH Molecular Libraries Screening Centers Network [MLSCN] NIH Chemical Genomics Center [NCGC] MLSCN Grant: 1 X01 MH079860-01 Assay Provider: Elisabeth D. Martinez, University of Texas SW Medical Center NCGC Assay Overview: This secondary assay characterizes selected actives identified in the qHTS of the Locus Derepression (LDR) assay (PubChem AID 597). The LDR assay detects the derepression of a GFP reporter that is stably integrated in a region of the genome of murine c127i mammary cells that is presumably silenced. Compounds that cause derepression of the locus to express GFP are identified by enumerating GFP positive cells using a laser-scanning microplate cytometer. Selected LDR actives were assayed for killing of NSCLC 2, a patient-derived nonsmall cell lung carcinoma line. Known epigenetic drugs, like histone deacetylase inhibitors, can block cancer cell growth. NSCLC 2 cell viability was measured using Cell Titer 96 AQueous One (Promega), an assay which detects the ability of metabolically active cells to reduce a tetrazolium salt substrate (MTS), into a soluble formazan product that can be measured by colorimetry.
NCGC Assay Protocol Summary NSCLC 2 cells were plated in 96-well flat bottom tissue culture dishes (Corning) and grown overnight at 37 C and 5% CO2, then treated with compounds, incubated 4 days, and assayed for viability using the Cell Titer 96 AQueous One kit (Promega) according to the manufacturer's protocol. Absorbance at 490 nm and 650 nm (reference) was measured by a Spectra Max (Molecular Devices). Data were normalized to the untreated control (100% viability). Each cell line was tested in one or two independent assays, each containing 4 or 8 replicates. For further details, see R.L. Johnson, W. Huang, A. Jadhav, C.P. Austin, J. Inglese, E.D. Martinez, A Quantitative High-Throughput Screen Identifies Potential Epigenetic Modulators of Gene Expression, Analytical Biochemistry (2007), doi: 10.1016/j.ab.2007.12.028

SMILES | Potency | outcome
CC(C)C(=O)NC(c1ccc(N(C)C)cc1)c1ccc2cccnc2c1O (stereo not drawn) | 0.2 µM (active) | –
CC(C)C(=O)NC(c1ccco1)c1ccc2cccnc2c1O (stereo not drawn) | 0.8 µM (active) | –
O=C(CSc1cccc2cccnc12)N1CCCC1 | – | inactive
CN1C(=S)SC(c2ccccc2)N(C)C1c1ccccc1 (stereo not drawn) | – | inactive
O=Nc1ccc(O)c2ncccc12 | 1 µM (active) | –
CC(/C=C/C(=O)NO)=C\[C@@H](C)C(=O)c1ccc(N(C)C)cc1 | 0.04 µM (active) | –
O=C(CSc1cccc2cccnc12)NCc1ccccc1 | – | inactive
CC(C)C(=O)NC(c1ccco1)c1cc([N+](=O)[O-])c2cccnc2c1O (stereo not drawn) | 6 µM (active) | –
